About 7,600 (2.4%) of roughly 320,000 compounds were called active. Roughly 3% stayed inconclusive and do not appear here. Calls follow the shape of the dose curve; as a rule, active = well fitted activation curve with a large enough effect; inconclusive = small, poorly fitted or top-dose-only effect; inactive = no such curve, though single readings can be large or run the other way. What follows is part of a selection rich in actives, with near analogues and random picks from the rest. Entries that show only a call come without a potency.
Potency is read from the fitted curve at half-maximal effect.

The assay can be described thus: qHTS Assay for NPC1 Promoter Activators. Also: nearly all actives have a fitted effect of over 60% in size.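 As to activation: reporter is driven by a mutant NPC1 promoter.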 As to conditions: Huh7 NPC1 promoter luciferase reporter, 24 h; series mostly up to 9.22 µM. A digest of the protocol: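 Readout is luciferase luminescence, reflecting NPC1 promoter activation in stably transfected Huh7 cells after 24 h compound exposure at 37 °C in reduced-serum medium with 10% FBS.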
In general terms: qHTS replaces the single test concentration by a dilution series.
Consider `N#Cc1c(NC(=O)CCCl)sc2c1CCCCC2`, for which the Potency result was “inactive”.
For `Cc1ccnc(-n2sc3ccccc3c2=O)n1` the value was “inactive”; for `CCOC(=O)c1sc(NC(=O)C2CSC3(C)CCC(=O)N23)nc1C` (centres undefined), “inactive”.
In the case of `O=C(Nc1nc2ccc([N+](=O)[O-])cc2s1)c1ccncc1` it was 1410 nM (active).
As for `COc1ccccc1-c1sc2ccccc2c1-c1ccc(C(C)=O)cc1`, the Potency result was “inactive”.
For `Cc1nc2ccccc2cc1C(=O)N/N=C/c1ccc([N+](=O)[O-])cc1` the value was “inactive”; for `Cc1csc2nc(COC(=O)c3cccc(N(C)C)c3)cc(=O)n12`, 1410 nM (active).
In the case of `Cc1ccc(CNC(=O)c2cc(-c3ccccc3C)n(CC3CC(c4cccc([N+](=O)[O-])c4)=NO3)n2)cc1` (centres undefined) it was “inactive”; in that of `CCC(=O)c1cn(CCOc2ccccc2OC)c2ccccc12`, “inactive”; in that of `CC(C)CNC(=S)Nc1ccc(F)cc1`, “inactive”.
In the case of `CC(OC(=O)CN1C(=O)c2ccccc2C1=O)C(=O)c1ccccc1` (centres undefined) it was “inactive”; in that of `Cc1ccc(S(=O)(=O)N(NC2=NS(=O)(=O)c3ccccc32)C(=O)c2ccccc2)cc1`, “inactive”.
For the compound `Cc1cccc(C(=O)NC(=S)N2CCN(c3ccc([N+](=O)[O-])cc3)CC2)c1`, the Potency result was “inactive”.
In the case of `Cc1ccc(NC(=O)Cn2c(C)csc2=O)cc1` it was “inactive”; in that of `Cc1ccc(C(=O)Nc2nnc(-c3cccs3)s2)cc1C`, 4470 nM (active).
In the case of `COc1ccc(Oc2c(Cl)cnn(-c3ccccc3)c2=O)cc1` it was “inactive”; in that of `COc1ccccc1-n1cnc2cc(C(=O)NCC3CCCO3)ccc21` (centres undefined), “inactive”; in that of `COc1ccccc1C(=O)Nc1ccc(C)c(S(=O)(=O)N2CCCCC2)c1`, “inactive”.
In the case of `COc1ccccc1C1=CC(=O)C[C@H](c2ccc(F)cc2)C1` it was “inactive”.
For `COc1ccccc1N1CCN(/N=C/c2ccc(O)cc2O)CC1`, the Potency was 2820 nM (active).
For the compound `O=C(Nc1cccc([N+](=O)[O-])c1)c1ccc2c(c1)OCO2`, the Potency result was “inactive”.
For the compound `CC1CC2C3CCC4=CC(=O)C=C[C@]4(C)[C@@]3(F)[C@@H](O)C[C@]2(C)[C@@]1(O)C(=O)CO` (some centres undefined), the Potency result was “inactive”.
For `NC(=O)COC(=O)/C=C/c1ccc2ccccc2n1` the value was “inactive”; for `O=C(Nc1ccc(C(=O)N2CCCCC2)cc1)c1cccc([N+](=O)[O-])c1`, “inactive”; for `COc1cccc(NC(=O)CN(C)C(=O)c2cc(C3CC3)nn2-c2ccccc2)c1`, “inactive”.
For `Cc1nc(N)sc1N=Nc1c(C)n(C)n(-c2ccccc2)c1=O` the value was “inactive”; for `CC(=O)NCCC(=O)Nc1cc(S(=O)(=O)N2CCCCC2)ccc1Oc1cccc(C)c1`, “inactive”.
In the case of `CN(C)C1=NC[C@H](Cc2ccccc2)N1CCc1ccc(F)cc1` it was “inactive”.
With `Cc1cccc(NS(=O)(=O)c2ccc(C)c(C(=O)NCC(c3ccccc3)N(C)C)c2)c1` (centres undefined), the Potency result was “inactive”.
For `Cc1cc(N=Nc2ccc3ccccc3c2)ccc1O` the value was 2240 nM (active); for `O=C(COC(=O)c1cccc(Cl)c1)NC1CCCCCCC1`, “inactive”.
For `CCNC(=O)c1cccc(NC(=O)C2CC(=O)N(CCc3ccccc3)C2)c1` (centres undefined) the value was “inactive”; for `Cc1cccc(C)c1NC(=O)COC(=O)c1c(C)nn(-c2ccccc2)c1C`, “inactive”; for `Cc1ccc(NC(=O)C2CC(c3ccc(F)cc3)=NO2)cc1` (centres undefined), “inactive”.
For `CCn1c(SCC(=O)Nc2ccc3c(c2)OCCO3)nnc1C(C)C`, the Potency result was “inactive”.
For `CN(Cc1ccccc1)C(=O)CSc1nc2ccccc2[nH]1` the value was “inactive”; for `COc1ccc(OCc2cccc(C(=O)N3CCCC3)c2)cc1`, 447 nM (active); for `O=C(Nc1cccc(Cl)c1)Nc1nnc(-c2ccccc2)o1`, “inactive”.
For `CC(OC(=O)c1ccccc1NCCO)C(=O)Nc1ccnn1C(C)C` (centres undefined) the value was “inactive”; for `C=CCn1cc(-c2cccc(C(F)(F)F)c2)cc(C#N)c1=O`, “inactive”.
In the case of `O=C(Nc1ccccc1N1CCN(C(=O)c2ccccc2)CC1)c1ccc2c(c1)OCO2` it was “inactive”; in that of `Brc1ccc(-c2csc(N/N=C/c3cccnc3)n2)cc1`, “inactive”.
As for `CCN1/C(=C/C(=S)Nc2ccccc2)Sc2ccccc21`, the Potency is 3980 nM (active).
`Cn1c(-c2ccc(C(F)(F)F)cc2)cc2onc(-c3ccccc3)c2c1=O`: the Potency is 398 nM (active).
For `COc1ccc(Cl)cc1NC(=O)CN(C)C(=O)c1ccc2n[nH]nc2c1` the value was “inactive”.
For `CC(C)C[C@H](NC(=O)[C@H](O)[C@H](N)Cc1ccccc1)C(=O)O` the value was “inactive”; for `Cc1nc2ccc(NC(=O)C3CCCCC3)cc2s1`, “inactive”.
On to `CCCC(NCC(=O)Nc1ccccc1C(=O)NC1CC1)c1ccccc1` (centres undefined), for which the Potency entry was “inactive”.
As for `CC(C(=O)N(C)CC(=O)Nc1ccccc1C(F)(F)F)N1C(=O)c2ccccc2C1=O` (centres undefined), the Potency entry is “inactive”.
In the case of `CC(=O)c1ccccc1NC(=O)C1CC(=O)N(c2ccc3c(c2)OCCO3)C1` (centres undefined) it was “inactive”; in that of `CC(=O)Oc1cccc(C(=O)Nc2ccccc2NC(=O)c2cccc(OC(C)=O)c2)c1`, “inactive”.
For `NC(=O)Cc1ccc2sc(-c3ccccc3)nc2c1` the value was 3550 nM (active); for `COc1ccc(NS(=O)(=O)c2cccc(C(=O)NCCc3ccc(S(N)(=O)=O)cc3)c2)cc1`, “inactive”.
For `Cc1nc2cc(NC(=O)NC3CC3)ccc2n1C` the value was “inactive”; for `CCN(CC)CCN1C(=O)C(=O)/C(=C(/O)c2cnn(-c3ccccc3)c2C)C1c1cccs1` (centres undefined), 3980 nM (active).
`Cc1cc(C)cc(NS(=O)(=O)c2ccc(F)cc2)c1`: the Potency entry was “inactive”.
In the case of `CN1CCN(c2ccc(NC(=O)c3cc(Cl)c4c(c3)OCCO4)cc2)CC1` it was “inactive”.
For `CCC(=O)N(CCc1ccccc1)Cc1cc2cc(C)ccc2[nH]c1=O`, the Potency result is “inactive”.
For `COc1ccc(C2COC(=O)C2=N)c(NC(=O)c2ccccc2)c1` (centres undefined) the value was “inactive”.
On to `Cn1nccc1NS(=O)(=O)c1ccc(F)cc1`, for which the Potency is 0.3 nM (active).
In the case of `CCOC(=O)c1c(NC(=O)/C=C/c2ccco2)sc(C)c1C` it was “inactive”.
On to `CCCCN(C(=O)C(CCSC)N1C(=O)c2ccccc2C1=O)c1c(N)n(CCC)c(=O)[nH]c1=O` (centres undefined), for which the Potency result was “inactive”.
For `COc1ccc(C2=Nc3cc(C)ccc3OC2)cc1` the value was 891 nM (active); for `Cc1cc(=O)oc2cc(NC(=O)C(C)Oc3ccccc3)ccc12` (centres undefined), “inactive”; for `COc1ccc(NC(=S)N2CCc3cc(OC)c(OC)cc3C2)cc1`, “inactive”.
For `O=C(COC(=O)c1cc(=O)[nH]c2ccccc12)NCc1cccc(Cl)c1` the value was “inactive”; for `O=C(c1ccc(Cl)c(S(=O)(=O)N2CCCCCC2)c1)N1CCN(c2ccc(O)cc2)CC1`, “inactive”.
Take `O=c1[nH]c2cccnc2n1-c1ccc([N+](=O)[O-])cc1`: the Potency result was “inactive”.
In the case of `COc1ccc(C(=O)Nc2ccc(N3CCC(C)CC3)cc2)cc1Br` it was “inactive”; in that of `O=C(NNC(=O)c1cccc(S(=O)(=O)Nc2ccc(Cl)cc2)c1)c1ccc(=O)[nH]c1`, “inactive”.
In the case of `O=C(Nc1ccnc(-c2ccncc2)n1)c1cccs1` it was “inactive”; in that of `c1csc(-c2cn3c(n2)SCC3)c1`, “inactive”.
For `CCOC(=O)CC1(NC(=O)c2cc(COc3cncc(Cl)c3)on2)CCCCC1`, the Potency entry is “inactive”.
For `Cc1cc(C)cc(NC(=O)N2CCCCCCC2)c1` the value was “inactive”; for `Cc1sc(NC(=O)c2ccc3ncsc3c2)c(C(N)=O)c1C`, 1580 nM (active); for `O=C(Nc1ccc2c(c1)OCO2)c1ccc(N2C(=O)c3ccccc3C2=O)cc1`, “inactive”.
In the case of `O=C(OCC(=O)N1CCCCCC1)c1cnc(Cl)c(Cl)c1` it was “inactive”; in that of `CCC(=O)c1ccc(OCC(=O)N(CC)CC2COc3ccccc3O2)cc1` (centres undefined), “inactive”; in that of `CCN(CC(=O)Nc1cc(Cl)ccc1C)C(=O)CSCc1ccccc1`, “inactive”.
For `CCN(CC)CCN1C(=O)C(=O)/C(=C(/O)c2ccc(OC)c(OC)c2)C1c1ccccn1` (centres undefined) the value was “inactive”; for `Cc1ccc(C)c(C(C)NC(=O)C2CCCO2)c1` (centres undefined), “inactive”; for `C/C(=N\Nc1nc(Nc2ccccc2)nc(N2CCOCC2)n1)c1cccs1`, “inactive”.
In the case of `O=C(N/N=C/c1ccco1)c1csc2c1CCCC2`, the Potency entry is “inactive”.
For `CN(C)S(=O)(=O)c1ccc(C(=O)NCC2(N3CCOCC3)CCCCC2)cc1` the value was “inactive”; for `Cc1cc(CN(C)C(=O)c2cc(COc3ccc(C)c(C)c3)on2)n[nH]1`, 2510 nM (active); for `Cn1c(SCC(=O)Nc2nccs2)nnc1-c1cccnc1`, “inactive”.
For `Cc1ccc(C)c(NC(=O)c2ccc3nccnc3c2)c1` the value was “inactive”.
On to `COc1ccc(C(=O)O/N=C(\N)c2ccccn2)cc1[N+](=O)[O-]`, for which the Potency was 2510 nM (active).
In the case of `Nc1c(N(Cc2ccco2)C(=O)c2cccc(F)c2)c(=O)[nH]c(=O)n1Cc1ccccc1` it was “inactive”; in that of `CC(C)C(=O)Nc1ccc2oc(=O)ccc2c1`, “inactive”; in that of `COc1ccc(-n2c(-c3ccc(OC)c(OC)c3)n[nH]c2=S)cc1`, “inactive”.
In the case of `CCCCC/C=C/C1=CC(=O)C[C@H](c2ccc(Cl)cc2)C1` it was “inactive”.
In the case of `O=C(/C=C/c1ccco1)Nc1ccc(Oc2ccccc2)cc1` it was 3980 nM (active); in that of `Cc1c(NC(=O)Nc2ccccc2)cccc1[N+](=O)[O-]`, “inactive”; in that of `O=C(c1cn(-c2ccccc2)nc1-c1cccnc1)N1CCN(S(=O)(=O)c2ccccc2F)CC1`, “inactive”.
With `Cc1ccc(NC(=O)c2csc3c2CCCC3)cc1`, the Potency was 2820 nM (active).
As to `CC1(NC(=O)CCS(=O)(=O)c2ccc(Cl)cc2)CCS(=O)(=O)C1` (centres undefined), the Potency result was “inactive”.
Consider `CC(=O)c1ccc(N2CCN(C(=O)CCc3ccccc3)CC2)cc1`, for which the Potency result was “inactive”.
For `CC(C)N(Cc1nnc(-c2ccccc2Br)o1)C(=O)c1cc(Cl)nc2ccccc12` the value was “inactive”; for `C/C(CC(=O)Nc1cccc(F)c1)=N\NC(=O)C(=O)NC1CCCCC1`, “inactive”; for `N#Cc1cccc(NC(=O)C2CCCN(C(=O)c3ccc(Cl)cc3)C2)c1` (centres undefined), “inactive”.
For `CCN(c1ccccc1)S(=O)(=O)c1ccc(OCC(=O)N2CCCC2)cc1` the value was “inactive”; for `COc1cccc(C(=O)Nc2cccnc2)c1OC`, “inactive”.
In the case of `O=c1c2ccccc2nc2n1C(CSc1ccc(Cl)cc1)CN2` (centres undefined) it was “inactive”; in that of `COc1cc(SC)ccc1C(=O)Nc1cc(C)ccn1`, 3160 nM (active); in that of `N#CC(=C1CCCC1)c1nc(-c2ccc(Cl)cc2)cs1`, 2510 nM (active).
Turning to `CC(C)c1cc(C(N)=O)c(NC(=O)c2cccc(COc3ccc(Br)cc3)c2)s1`, the Potency is 2820 nM (active).
For `Cc1ccc(S(=O)(=O)N2CC(O)C[C@H]2C(=O)OCC(=O)Nc2ccc(N3CCOCC3)cc2)cc1C` (some centres undefined) the value was “inactive”; for `Cc1ccc(NC(=O)Cc2nc(COC(=O)C(C)NS(=O)(=O)c3ccc(C)cc3)cs2)cc1` (centres undefined), “inactive”.

These data come from PubChem BioAssay AID485313 (National Center for Advancing Translational Sciences (NCATS), 2010).
